The text below walks through data of PubChem BioAssay AID1415 (NMMLSC, 2008).

Structures are written as SMILES. Screen size: about 220,000 compounds; about 710 (0.32%) were called active. This is one part of a sample in which actives are shown more often than they occur. Unmarked numbers belong to inactive results. Rule as the data show it: active = binding response below about 49% or above about 150%; inactive = in between.

Guanine nucleotide-binding protein G(o) subunit alpha (Homo sapiens), sequence (P09471 whole entry, looked up): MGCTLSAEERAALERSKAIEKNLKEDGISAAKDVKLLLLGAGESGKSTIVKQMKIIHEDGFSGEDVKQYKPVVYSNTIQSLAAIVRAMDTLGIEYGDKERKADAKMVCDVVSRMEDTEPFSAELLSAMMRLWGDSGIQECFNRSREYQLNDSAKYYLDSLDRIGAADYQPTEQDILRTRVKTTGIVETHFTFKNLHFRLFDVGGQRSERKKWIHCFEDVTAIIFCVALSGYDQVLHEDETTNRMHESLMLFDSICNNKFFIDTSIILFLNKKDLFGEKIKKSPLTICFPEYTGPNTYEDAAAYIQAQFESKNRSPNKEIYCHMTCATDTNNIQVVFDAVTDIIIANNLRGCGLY

This assay has as its target Guanine nucleotide-binding protein G(o) subunit alpha (Homo sapiens) (UniProt P09471). Kind of assay: RGS4-Galphao interaction inhibitors and enhancers – biochemical, multiplexed bead flow cytometry, primary screen (AID 1415).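 Also: fluorescent Galphao activated with aluminum fluoride binding bead-coupled RGS4.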 To be noted: at 10 µM, actives lie on both sides. A general note: In flow cytometry, cells or beads pass a laser one at a time.
Take `C=CCn1c(=NC(=O)c2ccc(S(=O)(=O)N3CCCC3)cc2)sc2cc(NC(C)=O)ccc21`: the binding response (% of control) was 94.5%.

On to `Cc1cccc(S(=O)(=O)CC(=O)Nc2nc(-c3ccccc3)cs2)c1`, for which the binding response (% of control) was 183% [activator] (active).

With `Nc1ccc(C(=O)OCC(=O)NC2CCS(=O)(=O)C2)cc1[N+](=O)[O-]` (configuration not stated), the binding response (% of control) is -18.4% (active).

As to `O=C(CSc1ccc([N+](=O)[O-])cn1)Nc1ccc(N2CCOCC2)c(Cl)c1`, the binding response (% of control) is 94.7%.

As to `CC(C)Oc1ccc(CC(=O)NNC(=S)Nc2ccc(Br)cc2)cc1`, the binding response (% of control) is 99.3%.

On to `COC(=O)c1ccc(CN2CCN(CCCc3ccccc3)C(CCO)C2)cc1` (configuration not stated), for which the binding response (% of control) was 91.5%.

With `CC(CC(=O)C1C(C)C=CCC1(C)C)NNC(N)=O` (configuration not stated), the binding response (% of control) was 101%.

As to `C=CCn1c(=NC(=O)c2cccs2)sc2cc(NC(C)=O)ccc21`, the binding response (% of control) is 154% [activator] (active).

For `COc1cc(OC)cc(C(=O)NCCSCc2ccco2)c1`, the binding response (% of control) is 93.2%.

Turning to `CCOc1cccc(OCCCOc2cccc3cccnc23)c1`, the binding response (% of control) was 93%.

Take `C=CCc1cccc2cc(C(=O)NC3CCCC3)c(=O)oc12`: the binding response (% of control) is 97.8%.

As to `Cc1cc(C)n(-c2ccc3nncn3n2)n1`, the binding response (% of control) was 97.6%.

As to `Cn1c(=O)c2c(n(Cc3ccccc3)c1=O)NC(=O)C2CC(=O)N1CCc2ccccc2C1` (configuration not stated), the binding response (% of control) was 21.4% (active).

As for `COCCCn1c(-c2cccs2)nc2nc3ccccc3nc21`, the binding response (% of control) is 103%.

`COc1ccc(COCCN2CCN(S(=O)(=O)c3ccccc3)CCC2=O)cc1`: the binding response (% of control) was 84%.

As to `CCOCCCNC(=O)C(NC(=O)c1ccc(=O)[nH]c1)c1ccc(Cl)cc1` (configuration not stated), the binding response (% of control) was 98.1%.

For the compound `Cc1[nH]c2ccccc2c1/C=N\NC(=O)Cn1nnc(-c2ccccc2)n1`, the binding response (% of control) was 102%.

As for `N#Cc1nc(Cc2ccccc2)oc1NCCc1ccccc1`, the binding response (% of control) is 103%.

Regarding `CCCn1cc(SCC(N)=O)c2ccccc21`, the binding response (% of control) is 82.2%.

`O=C(NCc1ccc(F)cc1)C1CCC(CNc2c(N3CCOCC3)c(=O)c2=O)CC1` (configuration not stated): the binding response (% of control) is 11.6% (active).

Take `Cc1cccc(CSc2nc3c(c(=O)n2C)SCC3)c1`: the binding response (% of control) is 98.4%.

On to `Cc1cc(NC(=O)COc2ccc(Cl)cc2Cl)n(CCC#N)n1`, for which the binding response (% of control) was 94.6%.

With `OCCC1CN(Cc2ccc(Oc3ncccn3)cc2)CCN1CCc1ccccc1` (configuration not stated), the binding response (% of control) was 98.9%.

For the compound `CCCSc1nc(NCc2ccco2)c2c3c(sc2n1)COC(C)(CC)C3` (configuration not stated), the binding response (% of control) is 104%.

As for `Cc1nc2cc(NC(=O)NC3CC3)ccc2n1C`, the binding response (% of control) was 103%.

Consider `Cc1ccc(NC(=S)N2CCN(c3ncccn3)CC2)cc1C`, for which the binding response (% of control) is 104%.

For `Cc1ccc(N2C(=O)C(Cc3ccccc3)NC2=S)cc1` (configuration not stated), the binding response (% of control) is 104%.
